Counter-ions that a name gives are not always drawn. ± gives the standard deviation of the averaged measurements.
Legend:
[1] = test system: Saccharomyces cerevisiae BY4741 SeMeCo community; test: z-score of prototroph abundance vs DMSO median; higher = larger share of this subpopulation than in DMSO controls; conditions: 10 µM; 24 h; SM minimal medium; subpopulation (auxotrophy): Prototroph
Outline: (§1)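 Cells of a Saccharomyces cerevisiae BY4741 community, carrying four plasmids that each restored one auxotrophy and encoded a distinct fluorescent protein, were pre-grown overnight to OD600 1.0 and diluted to 0.3. A 70 µl volume was added to 384-well plates acoustically predosed with library drugs (10 µM final) and grown 24 h in minimal SM medium. After paraformaldehyde fixation, automated confocal microscopy was used, with single-auxotroph fluorescent strains for thresholds and autofluorescence correction. The abundance of each subpopulation was scored as a z-score against the vehicle-well median.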

[2] = test system: Saccharomyces cerevisiae BY4741 SeMeCo community; test: z-score of subpopulation abundance vs DMSO median, subpopulation auxotrophic for L; higher = larger share of this subpopulation than in DMSO controls; conditions: 10 µM; 24 h; SM minimal medium; subpopulation (auxotrophy): L
Outline: as §1

[3] = test system: Saccharomyces cerevisiae BY4741 SeMeCo community; test: z-score of subpopulation abundance vs DMSO median, subpopulation auxotrophic for H; higher = larger share of this subpopulation than in DMSO controls; conditions: 10 µM; 24 h; SM minimal medium; subpopulation (auxotrophy): H
Outline: as §1

[4] = test system: Saccharomyces cerevisiae BY4741 SeMeCo community; test: z-score of subpopulation abundance vs DMSO median, subpopulation auxotrophic for LU; higher = larger share of this subpopulation than in DMSO controls; conditions: 10 µM; 24 h; SM minimal medium; subpopulation (auxotrophy): LU
Outline: as §1

[5] = test system: Saccharomyces cerevisiae BY4741 SeMeCo community; test: z-score of subpopulation abundance vs DMSO median, subpopulation auxotrophic for LM; higher = larger share of this subpopulation than in DMSO controls; conditions: 10 µM; 24 h; SM minimal medium; subpopulation (auxotrophy): LM
Outline: as §1

[6] = test system: Saccharomyces cerevisiae BY4741 SeMeCo community; test: z-score of subpopulation abundance vs DMSO median, subpopulation auxotrophic for HU; higher = larger share of this subpopulation than in DMSO controls; conditions: 10 µM; 24 h; SM minimal medium; subpopulation (auxotrophy): HU
Outline: as §1

[7] = test system: Saccharomyces cerevisiae BY4741 SeMeCo community; test: z-score of subpopulation abundance vs DMSO median, subpopulation auxotrophic for UM; higher = larger share of this subpopulation than in DMSO controls; conditions: 10 µM; 24 h; SM minimal medium; subpopulation (auxotrophy): UM
Outline: as §1

[8] = test system: Saccharomyces cerevisiae BY4741 SeMeCo community; test: z-score of subpopulation abundance vs DMSO median, subpopulation auxotrophic for HLU; higher = larger share of this subpopulation than in DMSO controls; conditions: 10 µM; 24 h; SM minimal medium; subpopulation (auxotrophy): HLU
Outline: as §1

[9] = test system: Saccharomyces cerevisiae BY4741 SeMeCo community; test: z-score of subpopulation abundance vs DMSO median, subpopulation auxotrophic for HUM; higher = larger share of this subpopulation than in DMSO controls; conditions: 10 µM; 24 h; SM minimal medium; subpopulation (auxotrophy): HUM
Outline: as §1

[10] = test system: Saccharomyces cerevisiae BY4741 SeMeCo community; test: z-score of subpopulation abundance vs DMSO median, subpopulation auxotrophic for HLUM; higher = larger share of this subpopulation than in DMSO controls; conditions: 10 µM; 24 h; SM minimal medium; subpopulation (auxotrophy): HLUM
Outline: as §1

[11] = test system: Saccharomyces cerevisiae BY4741 SeMeCo community; test: mean cell size (pixel area) (pixels); higher = larger cells; conditions: 10 µM; 24 h; SM minimal medium
Outline: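 In this assay, mean cell pixel area per well was obtained from automated confocal images of paraformaldehyde-fixed yeast analysed in Harmony. The cells were a Saccharomyces cerevisiae BY4741 community with four plasmids, each complementing one auxotrophy and carrying a fluorescent marker, grown for 24 h in SM medium with drug at a final 10 µM in 384-well plates. Values are averaged across 3 replicates. Same SeMeCo high-content imaging drug screen: Selleck FDA-approved drugs at 10 µM, 24 h in SM medium, 384-well plates, 3 replicates.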

[12] = test system: Saccharomyces cerevisiae BY4741 SeMeCo community; test: z-score of subpopulation abundance vs DMSO median, subpopulation auxotrophic for HM; higher = larger share of this subpopulation than in DMSO controls; conditions: 10 µM; 24 h; SM minimal medium; subpopulation (auxotrophy): HM
Outline: as §1

[13] = test system: Saccharomyces cerevisiae BY4741 SeMeCo community; test: z-score of subpopulation abundance vs DMSO median, subpopulation auxotrophic for HL; higher = larger share of this subpopulation than in DMSO controls; conditions: 10 µM; 24 h; SM minimal medium; subpopulation (auxotrophy): HL
Outline: as §1

[14] = test system: Saccharomyces cerevisiae BY4741 SeMeCo community; test: z-score of subpopulation abundance vs DMSO median, subpopulation auxotrophic for HLM; higher = larger share of this subpopulation than in DMSO controls; conditions: 10 µM; 24 h; SM minimal medium; subpopulation (auxotrophy): HLM
Outline: as §1

[15] = test system: Saccharomyces cerevisiae BY4741 SeMeCo community; test: z-score of subpopulation abundance vs DMSO median, subpopulation auxotrophic for LUM; higher = larger share of this subpopulation than in DMSO controls; conditions: 10 µM; 24 h; SM minimal medium; subpopulation (auxotrophy): LUM
Outline: as §1

[16] = test system: Saccharomyces cerevisiae BY4741 SeMeCo community; test: z-score of subpopulation abundance vs DMSO median, subpopulation auxotrophic for U; higher = larger share of this subpopulation than in DMSO controls; conditions: 10 µM; 24 h; SM minimal medium; subpopulation (auxotrophy): U
Outline: as §1

[17] = test system: Saccharomyces cerevisiae BY4741 SeMeCo community; test: z-score of subpopulation abundance vs DMSO median, subpopulation auxotrophic for M; higher = larger share of this subpopulation than in DMSO controls; conditions: 10 µM; 24 h; SM minimal medium; subpopulation (auxotrophy): M
Outline: as §1

Structure (SMILES) | z-score of prototroph abundance [1] | z-score of subpopulation abundance [2] | z-score of subpopulation abundance [3] | z-score of subpopulation abundance [4] | z-score of subpopulation abundance [5] | z-score of subpopulation abundance [6] | z-score of subpopulation abundance [7] | z-score of subpopulation abundance [8] | z-score of subpopulation abundance [9] | z-score of subpopulation abundance [10] | mean cell size [11] | z-score of subpopulation abundance [12] | z-score of subpopulation abundance [13] | z-score of subpopulation abundance [14] | z-score of subpopulation abundance [15] | z-score of subpopulation abundance [16] | z-score of subpopulation abundance [17]
COc1ccc(Cl)cc1C(=O)NCCc1ccc(S(=O)(=O)NC(=O)NC2CCCCC2)cc1 [Glyburide (Glibenclamide)] | -0.6 | 1.58 | 0.81 | -0.07 | 1.74 | -0.2 | -0.02 | 0.43 | -0.09 | 0.01 |  |  |  |  |  |  | 
N[C@@H]1CN(c2c(F)cc3c(=O)c(C(=O)O)cn([C@@H]4C[C@@H]4F)c3c2Cl)CC12CC2 [Sitafloxacin Hydrate] | -1.39 | 0.29 | 0.2 | 0.44 | 0.69 | 1.54 | 1.53 | 0.03 |  | -0.03 | 12.2 ± 0.062 | 0.61 | 0.18 | -0.5 | 0.98 |  | 
O=c1n(CCCN2CCN(c3cccc(Cl)c3)CC2)nc2ccccn12 [Trazodone HCl] | -0.06 | -1.59 | -0.86 | -0.97 | -0.41 |  | 0.22 | -0.83 |  | -0.57 | 12.6 ± 0.15 | 0.92 | -0.82 | 0.04 | -0.51 | -0.6 | 
Cc1onc(-c2ccccc2)c1C(=O)N[C@@H]1C(=O)N2[C@@H]1SC(C)(C)[C@@H]2C(=O)O [Oxacillin sodium monohydrate] |  | 0.52 |  |  |  | 0.32 | 0.41 | 0.2 |  | 0.03 | 12.04 ± 0.12 | -0.14 | 0.94 | -0.54 | 0.47 | 0.36 | 
CN1CCN2c3ncccc3Cc3ccccc3C2C1 (configuration not stated) [Mirtazapine] | 0.24 | -0.64 | -0.51 | -0.59 | -0.11 | 0.29 | 0.24 |  | 1.07 | -0.87 | 12.38 ± 0.12 | -0.07 | -0.38 | -0.85 | -0.74 | 0.29 | 0.18
CCN1CCN(c2cc3c(cc2F)c(=O)c(C(=O)O)cn3C2CC2)CC1 [Enrofloxacin] | 0.16 | -0.5 |  |  |  | 0.07 | 0 | -0.04 | 0.02 | -0.35 | 12.04 ± 0.1 | -0.25 | -0.47 | 0.21 | -0.06 | 0.01 | 
O=C1C(CC[S+]([O-])c2ccccc2)C(=O)N(c2ccccc2)N1c1ccccc1 (racemic) [(+/-)-Sulfinpyrazone] | 0.12 | -0.72 | -0.21 | 0.28 | 0.26 | -0.49 | 0.41 |  | 0.22 | -0.47 | 12.5 ± 0.2 | 0.14 | -0.17 | 0.61 | 0.05 | -0.3 | -0.48
CC[C@H]1OC(=O)C[C@@H](O)[C@H](C)[C@@H](O[C@@H]2O[C@H](C)[C@@H](O[C@H]3C[C@@](C)(O)[C@@H](O)[C@H](C)O3)[C@H](N(C)C)[C@H]2O)[C@@H](CC=O)C[C@@H](C)C(=O)/C=C/C(C)=C/[C@@H]1CO[C@@H]1O[C@H](C)[C@@H](O)[C@@H](OC)[C@H]1OC [Tylosin] | -1.25 | 1.29 | 2.22 | 0.45 | 1.45 | 0.26 |  |  | 1.06 | 0.01 | 12.16 ± 0.07 | 0.74 | 2.73 | 0.99 | 1.17 | 0.25 | -0.28
OC(c1cc(C(F)(F)F)nc2c(C(F)(F)F)cccc12)C1CCCCN1 (configuration not stated) [Mefloquine HCl] | -0.39 | 0.1 | -0.01 | 1.02 | 0.3 | -0.36 | 0.92 |  | 0.3 | 0.33 | 12.3 ± 0.37 | 0.44 | 0.36 | 0 | 0.86 | 0.95 | -0.32
CC(C)[N+](C)(CCOC(=O)C1c2ccccc2Oc2ccccc21)C(C)C [Propantheline bromide] | 0.94 | -0.57 | 0.9 |  |  | -0.76 | -1.12 | -1.23 | -1.29 | -0.56 | 12.5 ± 0.22 | 0.76 |  | -0.74 |  | -0.28 | 
CC(=O)O[C@H]1C[C@@H]2CC[C@@H]3[C@H](CC[C@@]4(C)[C@H]3C[C@H]([N+]3(C)CCCCC3)[C@@H]4OC(C)=O)[C@@]2(C)C[C@@H]1N1CCCCC1 [Vecuronium Bromide] | 0.67 | 0.57 | -0.09 | 0 | -1.11 | -0.65 | -0.59 |  | 0.09 | 0.24 | 12.4 ± 0.31 | -0.57 | -0.24 | -0.5 | -0.05 | -0.48 | -0.47
CCN(CC)C(=O)N1CCN(C)CC1 [Diethylcarbamazine citrate] | 0.16 | -0.21 | -0.57 | 0.3 | -0.13 | -0.43 | 0.18 |  | 0.13 | -0.66 | 12.6 ± 0.14 | -0.19 | -1.04 | 0.15 |  | 0.67 | -0.11
Cc1cc(NS(=O)(=O)c2ccc(N)cc2)no1 [Sulfamethoxazole sodium] | -0.28 |  | -0.82 |  | -1.48 | 0.96 | 1.33 | -1.18 | 1.03 | -0.74 | 12.3 ± 0.35 | -0.51 | -1.13 | -0.73 |  | 0.7 | 
C[C@H](NCc1ccc(OCc2cccc(F)c2)cc1)C(N)=O [Safinamide Mesylate] | -0.78 | 0.79 | 0.45 | 0.54 | 0.94 | 0.27 | 0.17 |  | 0.75 | 0.33 | 12.4 ± 0.16 | 1.04 | 0.64 | 0.54 | 0.24 | -0.34 | 0.58
CCN(Cc1ccncc1)C(=O)C(CO)c1ccccc1 (configuration not stated) [Tropicamide] | -0.08 | 0.34 | -0.6 | 0.14 | 0.83 | 0.5 | 0.23 |  | 0.16 | 0.01 | 12.48 ± 0.099 | -0.12 | 0.16 | -0.45 |  | 0.43 | -0.16
Oc1ccc(C2CNCCc3c2cc(O)c(O)c3Cl)cc1 (configuration not stated) [Fenoldopam mesylate] | 0.87 | -1.59 | 0.06 |  |  | -0.06 | -1.9 | -0.29 |  | 1.24 |  |  |  | 0.63 | -1.22 | -1.92 | 

— the supplement of paper PMC8975748
